Common to all, as to test: qHTS profiling for inhibitors of Plasmodium falciparum proliferation (AID 504749); also: nearly all actives have a fitted effect of over 60% in size
Common to all, as to settings: P. falciparum in erythrocytes, SYBR Green DNA, 72 h; series mostly up to 28.7 µM

One assay has as its system JCK. The procedure, abridged: (§1)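 Readout was DNA-dye fluorescence from lysed cultures, ex 485/em 535 nm. Parasitized red cells had grown 72 h with compound; data scaled between 0.29 uM artemisinin and DMSO wells and corrected using vehicle-only plates.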
Another assay relates to N140. The procedure, abridged:
as §1

A further assay concerns P93_24. The procedure, abridged: as §1
The next assay relates to P94_40. Put shortly: as §1
Another assay deals with PAD. The procedure, abridged: as §1
For a further assay, the system named is PC15. The procedure, abridged: as §1
A further assay relates to PC26. Put shortly:
as §1

The test system of the next assay is PC49. Put shortly: as §1
The test system of another assay is SC27B. The procedure, abridged: as §1
A further assay concerns TAB109. Put shortly:
as §1

The structures appear in SMILES notation. Records with an inconclusive call do not appear. The source made the active and inactive calls. Calls follow the shape of the dose curve; as a rule, active = well fitted inhibition curve with a large enough effect; inconclusive = small, poorly fitted or top-dose-only effect; inactive = flat fitted curve, though single readings scatter.
Potency is read from the fitted curve at half-maximal effect.

As for `N[C@H](CO)C(=O)O`, the Potency result with JCK, with N140, in the assay on P93_24, with P94_40, in the assay with PAD and with PC15 was “inactive” in each case. Moreover, the Potency result in the assay with PC26, with PC49, with SC27B and in the assay on TAB109 was “inactive” throughout.
Turning to `CCn1cc(C(=O)O)c(=O)c2cnc(N3CCCC3)nc21`, the Potency result with JCK, in the assay with N140, with P93_24, with P94_40, in the assay with PAD and in the assay with PC15 was “inactive” in each case. Further, the Potency entry with PC26, with PC49, with SC27B and in the assay on TAB109 was “inactive” throughout.
As to `C[C@H]1C[C@H]2[C@@H]3CCC4=CC(=O)C=C[C@]4(C)[C@@]3(Cl)[C@@H](O)C[C@]2(C)[C@@]1(O)C(=O)CO`, the Potency result in the assay on JCK, with N140, with P93_24, in the assay on P94_40, with PAD and in the assay with PC15 was “inactive” throughout. Moreover, the Potency entry in the assay with PC26, with PC49, in the assay on SC27B and with TAB109 was “inactive” each time.
As to `CC(Cc1cccc(C(F)(F)F)c1)NCCOC(=O)c1ccccc1` (stereo not given), the Potency entry in the assay on JCK, in the assay with N140, in the assay on P93_24, in the assay on P94_40, with PAD and with PC15 was “inactive” each time. The Potency entry in the assay on PC26, with PC49, in the assay on SC27B and with TAB109 was “inactive” in each case.
On to `NC(CO)(CO)CO`, for which the Potency result in the assay on JCK, in the assay with N140, in the assay on P93_24, in the assay on P94_40, with PAD and in the assay on PC15 was “inactive” each time. Also, the Potency result in the assay with PC26, in the assay on PC49, with SC27B and with TAB109 was “inactive” throughout.
Turning to `CN1C(CCl)Nc2cc(Cl)c(S(N)(=O)=O)cc2S1(=O)=O` (stereo not given), the Potency result in the assay with JCK, with N140, in the assay on P93_24, in the assay on P94_40, with PAD and with PC15 was “inactive” in each case. Moreover, the Potency entry in the assay on PC26, in the assay with PC49, with SC27B and with TAB109 was “inactive” throughout.
As to `COC1=CC(=O)C[C@@H](C)[C@]12Oc1c(Cl)c(OC)cc(OC)c1C2=O`, the Potency entry in the assay with JCK, in the assay with N140, in the assay with P93_24, in the assay with P94_40, in the assay on PAD and in the assay with PC15 was “inactive” throughout. Moreover, the Potency entry in the assay with PC26, in the assay on PC49, with SC27B and in the assay with TAB109 was “inactive” each time.
For the molecule `CN1CCC[C@@H]1c1cccnc1`, the Potency entry in the assay with JCK, in the assay on N140, in the assay on P93_24, in the assay with P94_40, in the assay on PAD and in the assay on PC15 was “inactive” in each case. Besides, the Potency result in the assay on PC26, in the assay with PC49, with SC27B and in the assay with TAB109 was “inactive” throughout.
Turning to `CC(C)COC(=O)OCN1C(=O)CN(CCN2CC(=O)N(COC(=O)OCC(C)C)C(=O)C2)CC1=O`, the Potency entry in the assay on JCK, with N140, with P93_24, with P94_40, in the assay with PAD and in the assay with PC15 was “inactive” each time. Also, the Potency entry in the assay with PC26, with PC49, with SC27B and in the assay on TAB109 was “inactive” each time.
With `C[C@]12CCC(=O)C=C1CC[C@H]1[C@@H]3CC[C@](O)(C(=O)CO)[C@@]3(C)C[C@H](O)[C@@]12F`, the Potency result in the assay on JCK, in the assay on N140, in the assay with P93_24, in the assay with P94_40, in the assay on PAD and with PC15 was “inactive” throughout. Also, the Potency result with PC26, in the assay with PC49, in the assay on SC27B and with TAB109 was “inactive” in each case.
On to `CCC(=O)c1c(O)cc(O)cc1O`, for which the Potency entry with JCK, with N140, with P93_24, with P94_40, with PAD and in the assay on PC15 was “inactive” each time. For the same molecule, the Potency entry in the assay with PC26, with PC49, in the assay on SC27B and in the assay on TAB109 was “inactive” in each case.
In the case of `O=C(Nc1ccc(Oc2ccc(Cl)cc2)c(Cl)c1)c1cc(I)cc(I)c1O`, the Potency result with JCK, in the assay with N140, with P93_24, with P94_40, in the assay with PAD and with PC15 was “inactive” throughout. Also, the Potency entry in the assay on PC26, with PC49, with SC27B and in the assay on TAB109 was “inactive” in each case.
For the molecule `COc1c2occc2c(OC)c2c(=O)cc(C)oc12`, the Potency result with JCK, with N140, in the assay with P93_24, with P94_40, in the assay on PAD and in the assay with PC15 was “inactive” each time. Besides, the Potency result in the assay on PC26, in the assay on PC49, in the assay with SC27B and in the assay with TAB109 was “inactive” throughout.
Regarding `CCCN1CCCC[C@H]1C(=O)Nc1c(C)cccc1C`, the Potency result with JCK, in the assay with N140, in the assay on P93_24, in the assay on P94_40, with PAD and with PC15 was “inactive” each time. For the same molecule, the Potency result in the assay on PC26, in the assay on PC49, with SC27B and with TAB109 was “inactive” throughout.
For the molecule `N[C@H](Cc1c[nH]c2ccccc12)C(=O)O`, the Potency result in the assay on JCK, in the assay on N140, in the assay with P93_24, with P94_40, in the assay with PAD and in the assay with PC15 was “inactive” throughout. Moreover, the Potency entry in the assay on PC26, in the assay on PC49, with SC27B and in the assay with TAB109 was “inactive” in each case.
In the case of `Oc1c(Cl)cc(Cl)cc1Sc1cc(Cl)cc(Cl)c1O`, the Potency entry with JCK, in the assay with N140, with P93_24, in the assay with P94_40, with PAD and in the assay with PC15 was “inactive” each time. Also, the Potency result in the assay with PC26, in the assay on PC49, in the assay with SC27B and in the assay with TAB109 was “inactive” each time.
Consider `CCN(CC)C(=O)N1CCN(C)CC1`, for which the Potency result in the assay with JCK, with N140, in the assay on P93_24, with P94_40, in the assay with PAD and with PC15 was “inactive” each time. Moreover, the Potency entry in the assay on PC26, with PC49, in the assay with SC27B and with TAB109 was “inactive” each time.
For the molecule `CC(C)(C)CC(C)(C)c1ccc(O)c(Cc2ccc(Cl)cc2Cl)c1`, the Potency is 3160 nM (active) with JCK; 794 nM (active) with N140; 1260 nM (active) with P93_24; 1000 nM (active) in the assay with P94_40; 1000 nM (active) in the assay on PAD; 2240 nM (active) with PC15. The Potency is 1510 nM (active) in the assay on PC26, 1780 nM (active) with PC49, 1260 nM (active) with SC27B and 2000 nM (active) with TAB109.
In the case of `Nc1cc(Cl)c(NC2=NCCN2)c(Cl)c1`, the Potency entry in the assay on JCK, in the assay with N140, in the assay on P93_24, in the assay with P94_40, in the assay on PAD and in the assay with PC15 was “inactive” throughout. In addition, the Potency result with PC26, with PC49, in the assay on SC27B and in the assay with TAB109 was “inactive” throughout.
Turning to `C#C[C@]1(OC(C)=O)CC[C@H]2[C@@H]3CCC4=C[C@@H](OC(C)=O)CC[C@@H]4[C@H]3CC[C@@]21C`, the Potency entry in the assay on JCK, in the assay on N140, with P93_24, in the assay with P94_40, in the assay with PAD and in the assay on PC15 was “inactive” each time. The Potency entry in the assay with PC26, in the assay with PC49, in the assay on SC27B and with TAB109 was “inactive” each time.
As for `N[C@@H](Cc1cnc[nH]1)C(=O)O`, the Potency entry with JCK, in the assay on N140, in the assay with P93_24, in the assay on P94_40, with PAD and with PC15 was “inactive” each time. The Potency entry in the assay on PC26, in the assay on PC49, with SC27B and in the assay on TAB109 was “inactive” in each case.
Regarding `CCCCCCCCCCCCCCCCOP(=O)([O-])OCC[N+](C)(C)C`, the Potency entry with JCK, with N140, in the assay on P93_24, in the assay on P94_40, with PAD and in the assay with PC15 was “inactive” each time. The Potency entry in the assay on PC26, with PC49, in the assay with SC27B and in the assay with TAB109 was “inactive” throughout.
